Where “and” joins values, the source holds several entries; their conditions need not be identical. Equal entries are not always repeated. The whole screen tested about 5,500 compounds, of which about 2,000 (36%) were called active. Another 18% or so got no clear call; they are omitted. This is one part of the list. A number with no mark means an inactive call. Cut-off read from the data, not from the text of the source: active = normalized growth mostly below about 0.91 (no sharp cut-off); inconclusive = no clear call, values can overlap the other calls; inactive = mostly above about 0.92.
Assay: chemical genetic growth profiling, strain panel (AID 1159580);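 note: tested at 20 µM; growth read once vehicle control cultures reached saturation at 30 °C; 1 = growth at the plate median or of vehicle wells; lower values mean less growth of the strain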
Conditions: S. cerevisiae deletion strains, growth OD

CC(=O)Oc1ccc2c(c1)CCC1C2CC[C@]2(C)C(=O)CCC12 (some centres undefined)
normalized growth (locus YAL013W, strain DEP1, hits give low values): 0.985 | normalized growth (locus YAL021C, strain ccr4, hits give low values): 0.995 | normalized growth (locus YAL026C, strain drs2, hits give low values): 0.992 | normalized growth (locus YAL030W, strain snc1, hits give low values): 0.972 | normalized growth (locus YBL061C, strain skt5, hits give low values): 0.987 | normalized growth (locus YBR009C, strain hhf1, hits give low values): 0.986 | normalized growth (locus YBR021W, strain FUR4, hits give low values): 0.961 | normalized growth (locus YBR023C, strain chs3, hits give low values): 0.985 | normalized growth (locus YBR171W, strain sec66, hits give low values): 0.963 | normalized growth (locus YBR229C, strain ROT2, hits give low values): 1 | normalized growth (locus YBR231C, strain swc5, hits give low values): 0.984 | normalized growth (locus YBR279W, strain paf1, hits give low values): 0.98 | normalized growth (locus YCL011C, strain gbp2, hits give low values): 0.994 | normalized growth (locus YCL016C, strain dcc1, hits give low values): 0.997 | normalized growth (locus YCL029C, strain bik1, hits give low values): 1.03 | normalized growth (locus YCL061C, strain MRC1, hits give low values): 0.985 | normalized growth (locus YCL069W, strain vba3, hits give low values): 0.986 | normalized growth (locus YCR088W, strain abp1, hits give low values): 0.979 | normalized growth (locus YDL005C, strain med2, hits give low values): 0.959 | normalized growth (locus YDL035C, strain GPR1, hits give low values): 0.957 | normalized growth (locus YDL040C, strain nat1, hits give low values): 0.989 | normalized growth (locus YDL074C, strain BRE1, hits give low values): 0.911 | normalized growth (locus YDL101C, strain DUN1, hits give low values): 1 | normalized growth (locus YDL134C, strain PPH21, hits give low values): 0.977 | normalized growth (locus YDL185W, strain tfp1, hits give low values): 1 | normalized growth (locus YDL192W, strain arf1, hits give low values): 1.01 | normalized growth (locus YDR001C, strain nth1, hits give low values): 0.985 | normalized growth (locus YDR069C, strain doa4, hits give low values): 0.969 | normalized growth (locus YDR101C, strain arx1, hits give low values): 1.02 | normalized growth (locus YDR137W, strain rgp1, hits give low values): 0.808 (active) | normalized growth (locus YDR150W, strain NUM1, hits give low values): 0.994 | normalized growth (locus YDR159W, strain sac3, hits give low values): 0.979 | normalized growth (locus YDR162C, strain NBP2, hits give low values): 0.998 | normalized growth (locus YDR195W, strain ref2): 0.942 | normalized growth (locus YDR297W, strain sur2, hits give low values): 0.99 | normalized growth (locus YDR318W, strain mcm21, hits give low values): 1.01 | normalized growth (locus YDR334W, strain swr1, hits give low values): 0.984 | normalized growth (locus YDR335W, strain msn5, hits give low values): 0.992 | normalized growth (locus YDR388W, hits give low values): 1.02 | normalized growth (locus YDR392W, strain spt3, hits give low values): 1.03 | normalized growth (locus YDR502C, strain sam2, hits give low values): 1.01 | normalized growth (locus YEL003W, strain gim4, hits give low values): 0.988 | normalized growth (locus YEL037C, strain rad23, hits give low values): 0.989 | normalized growth (locus YEL061C, strain CIN8 (second series), hits give low values): 0.977 | normalized growth (locus YEL061C, strain CIN8, hits give low values): 0.998 | normalized growth (locus YER015W, strain faa2, hits give low values): 0.964 | normalized growth (locus YER016W, strain bim1, hits give low values): 0.991 | normalized growth (locus YER110C, hits give low values): 1.01 | normalized growth (locus YER111C, strain swi4, hits give low values): 0.96 | normalized growth (locus YER155C, strain BEM2 (second series), hits give low values): 0.923 | normalized growth (locus YER155C, strain BEM2, hits give low values): 1.02 | normalized growth (locus YER167W, strain BCK2, hits give low values): 1.02 | normalized growth (locus YFR010W, strain ubp6, hits give low values): 0.985 | normalized growth (locus YGL078C, strain dbp3, hits give low values): 1.02 | normalized growth (locus YGL086W, strain mad1, hits give low values): 1 | normalized growth (locus YGL167C, strain pmr1, hits give low values): 0.98 | normalized growth (locus YGL173C, strain kem1, hits give low values): 0.981 | normalized growth (locus YGL227W, strain vid30, hits give low values): 0.987 | normalized growth (locus YGL240W, strain doc1, hits give low values): 0.95 | normalized growth (locus YGL248W, strain PDE1, hits give low values): 0.949 | normalized growth (locus YGL253W, strain hxk2, hits give low values): 0.995 | normalized growth (locus YGR135W, strain pre9, hits give low values): 1.01 | normalized growth (locus YGR229C, strain SMI1, hits give low values): 1.03 | normalized growth (locus YGR252W, strain gcn5, hits give low values): 0.887 | normalized growth (locus YHR013C, strain ard1, hits give low values): 1 | normalized growth (locus YHR027C, strain rpn1, hits give low values): 0.969 | normalized growth (locus YHR030C, strain SLT2, hits give low values): 1.01 and 0.944 | normalized growth (locus YHR079C, strain IRE1 (second series), hits give low values): 1.02 | normalized growth (locus YHR079C, strain IRE1, hits give low values): 0.933 | normalized growth (locus YHR094C, strain hxt1, hits give low values): 1.02 | normalized growth (locus YHR129C, strain ARP1, hits give low values): 1.01 | normalized growth (locus YHR142W, strain chs7, hits give low values): 0.978 | normalized growth (locus YHR200W, strain rpn10, hits give low values): 1.02 | normalized growth (locus YIL066C, strain RNR3, hits give low values): 0.944 | normalized growth (locus YIL073C, strain SPO22, hits give low values): 0.921 | normalized growth (locus YIL125W, strain kgd1, hits give low values): 1.01 | normalized growth (locus YIR030C, strain dcg1, hits give low values): 1.02 | normalized growth (locus YJL092W, strain hpr5, hits give low values): 0.981 | normalized growth (locus YJL095W, strain BCK1 (second series), hits give low values): 0.985 | normalized growth (locus YJL095W, strain BCK1, hits give low values): 0.92 and 0.928 | normalized growth (locus YJL115W, strain asf1, hits give low values): 0.978 | normalized growth (locus YJL129C, strain trk1, hits give low values): 0.984 | normalized growth (locus YJL134W, strain LCB3, hits give low values): 1.01 | normalized growth (locus YJL154C, strain vps35, hits give low values): 0.979 | normalized growth (locus YJL164C, strain tpk1, hits give low values): 0.996 | normalized growth (locus YJL166W, strain qcr8, hits give low values): 0.96 | normalized growth (locus YJL168C, strain set2, hits give low values): 1.01 | normalized growth (locus YJL187C, strain SWE1 (second series), hits give low values): 0.969 | normalized growth (locus YJL187C, strain SWE1, hits give low values): 0.981

— PubChem BioAssay AID1159580 (chemical genetic matrix, 2015)
